Assay results taken from PubChem BioAssay (NCATS).
Inconclusive results are not listed. The source made the active and inactive calls. Calls follow the shape of the dose curve; as a rule, active = well fitted curve in the direction sought with a large enough effect; inconclusive = small, poorly fitted or top-dose-only effect, or another doubt; inactive = no such curve, though single readings can be large; an effect the other way counts as inactive or inconclusive.

Assays:
[1] = molecular target: ATP-dependent 6-phosphofructokinase (Trypanosoma brucei brucei) (UniProt O15648); assay: qHTS Assay to Find Inhibitors of T. brucei phosphofructokinase: hit validation (AID 492961);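 also: luminescence reports ADP formed as PFK phosphorylates fructose-6-phosphate with ATP; % is scaled to controls: 0 for no effect and ±100 for the full control effect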
How it was run: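 Reaction: 0.1 M triethanolamine pH 8.0, 5 mM MgCl2, F6P 0.5 mM, ATP 0.1 mM, PFK 1.25 nM, 45 min RT. Read-out: ADP-Glo luminescence. Analysis: concentration-response fits, classed by r2 and efficacy.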

[2] = molecular target: Ubiquitin carboxyl-terminal hydrolase 1 (Homo sapiens) (UniProt O94782); assay: Inhibitors of USP1/UAF1: Pilot qHTS (AID 504865);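 also: rhodamine fluorescence freed from ubiquitin-rhodamine substrate followed over time; top concentration of the series differs between compounds; % is scaled to controls: 0 for no effect and ±100 for the full control effect; nearly all actives have a fitted effect of over 35% in size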
How it was run: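 Kinetic fluorescence assay: 1nM USP1/UAF1, 15 min compound preincubation, then 150nM Ub-Rho; 480/540 nm.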

[3] = molecular target: Luciferin 4-monooxygenase (Photinus pyralis) (UniProt P08659); assay: Biochemical firefly luciferase enzyme assay for NPC (AID 624030);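 also: purified P. pyralis luciferase at 10 nM with luciferin and ATP substrate; 0% = DMSO and -100% = full luciferase inhibition by PTC124 control; nearly all actives have a fitted effect of over 70% in size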
How it was run: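 Counter-screen for direct inhibition of the luciferase enzyme by approved-drug library compounds, run at 10 nM enzyme in 50 mM Tris acetate (final). Luminescence was read within 5 min of enzyme-buffer addition and normalized to PTC124 versus DMSO (0%).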

[4] = qHTS profiling for inhibitors of Plasmodium falciparum proliferation (AID 504749);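 also: 0% = DMSO vehicle and full inhibition = artemisinin control; nearly all actives have a fitted effect of over 60% in size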; settings: P. falciparum in erythrocytes, SYBR Green DNA, 72 h, at 28.7 µM (top of the series)
How it was run: (§1)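 P. falciparum-infected erythrocytes (0.3% parasitemia, 2.5% hematocrit final) were exposed to compounds for 72 h at 37 C in 5% CO2, then lysed with SYBR Green buffer overnight at room temperature; parasite DNA fluorescence was normalized to artemisinin and DMSO controls.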

[5] = system: 3D7; assay: as above; settings: P. falciparum in erythrocytes, SYBR Green DNA, 72 h; series mostly up to 28.7 µM
How it was run: as §1

[6] = system: AA1029; assay: as above; settings: P. falciparum in erythrocytes, SYBR Green DNA, 72 h; series mostly up to 28.7 µM
How it was run: as §1

[7] = system: AS120; assay: as above; settings: P. falciparum in erythrocytes, SYBR Green DNA, 72 h; series mostly up to 28.7 µM
How it was run: as §1

[8] = system: ATS189; assay: as above; settings: P. falciparum in erythrocytes, SYBR Green DNA, 72 h; series mostly up to 28.7 µM
How it was run: as §1

[9] = system: ATS95; assay: as above; settings: P. falciparum in erythrocytes, SYBR Green DNA, 72 h; series mostly up to 28.7 µM
How it was run: as §1

[10] = system: C2A; assay: as above; settings: P. falciparum in erythrocytes, SYBR Green DNA, 72 h; series mostly up to 28.7 µM
How it was run: as §1

[11] = system: CP185; assay: as above; settings: P. falciparum in erythrocytes, SYBR Green DNA, 72 h; series mostly up to 28.7 µM
How it was run: as §1

[12] = system: CP191; assay: as above; settings: P. falciparum in erythrocytes, SYBR Green DNA, 72 h; series mostly up to 28.7 µM
How it was run: as §1

[13] = system: CP192; assay: as above; settings: P. falciparum in erythrocytes, SYBR Green DNA, 72 h; series mostly up to 28.7 µM
How it was run: as §1

[14] = system: CP194; assay: as above; settings: P. falciparum in erythrocytes, SYBR Green DNA, 72 h; series mostly up to 28.7 µM
How it was run: as §1

[15] = system: CP201; assay: as above; settings: P. falciparum in erythrocytes, SYBR Green DNA, 72 h; series mostly up to 28.7 µM
How it was run: as §1

[16] = system: CP203; assay: as above; settings: P. falciparum in erythrocytes, SYBR Green DNA, 72 h; series mostly up to 28.7 µM
How it was run: as §1

[17] = system: CP211; assay: as above; settings: P. falciparum in erythrocytes, SYBR Green DNA, 72 h; series mostly up to 28.7 µM
How it was run: as §1

[18] = system: CP215; assay: as above; settings: P. falciparum in erythrocytes, SYBR Green DNA, 72 h; series mostly up to 28.7 µM
How it was run: as §1

[19] = system: CP217; assay: as above; settings: P. falciparum in erythrocytes, SYBR Green DNA, 72 h; series mostly up to 28.7 µM
How it was run: as §1

[20] = system: CP237; assay: as above; settings: P. falciparum in erythrocytes, SYBR Green DNA, 72 h; series mostly up to 28.7 µM
How it was run: as §1

[21] = system: CP238; assay: as above; settings: P. falciparum in erythrocytes, SYBR Green DNA, 72 h; series mostly up to 28.7 µM
How it was run: as §1

[22] = system: CP247; assay: as above; settings: P. falciparum in erythrocytes, SYBR Green DNA, 72 h; series mostly up to 28.7 µM
How it was run: as §1

[23] = system: CP250; assay: as above; settings: P. falciparum in erythrocytes, SYBR Green DNA, 72 h; series mostly up to 28.7 µM
How it was run: as §1

[24] = system: CP252; assay: as above; settings: P. falciparum in erythrocytes, SYBR Green DNA, 72 h; series mostly up to 28.7 µM
How it was run: as §1

[25] = system: CP256; assay: as above; settings: P. falciparum in erythrocytes, SYBR Green DNA, 72 h; series mostly up to 28.7 µM
How it was run: as §1

[26] = system: CP260; assay: as above; settings: P. falciparum in erythrocytes, SYBR Green DNA, 72 h; series mostly up to 28.7 µM
How it was run: as §1

[27] = system: CP262; assay: as above; settings: P. falciparum in erythrocytes, SYBR Green DNA, 72 h; series mostly up to 28.7 µM
How it was run: as §1

[28] = system: CP265; assay: as above; settings: P. falciparum in erythrocytes, SYBR Green DNA, 72 h; series mostly up to 28.7 µM
How it was run: as §1

[29] = system: CP266; assay: as above; settings: P. falciparum in erythrocytes, SYBR Green DNA, 72 h; series mostly up to 28.7 µM
How it was run: as §1

[30] = system: CP268; assay: as above; settings: P. falciparum in erythrocytes, SYBR Green DNA, 72 h; series mostly up to 28.7 µM
How it was run: as §1

[31] = system: CP269; assay: as above; settings: P. falciparum in erythrocytes, SYBR Green DNA, 72 h; series mostly up to 28.7 µM
How it was run: as §1

[32] = system: CP286; assay: as above; settings: P. falciparum in erythrocytes, SYBR Green DNA, 72 h; series mostly up to 28.7 µM
How it was run: as §1

[33] = system: CP291; assay: as above; settings: P. falciparum in erythrocytes, SYBR Green DNA, 72 h; series mostly up to 28.7 µM
How it was run: as §1

[34] = system: CP297; assay: as above; settings: P. falciparum in erythrocytes, SYBR Green DNA, 72 h; series mostly up to 28.7 µM
How it was run: as §1

[35] = system: CP305; assay: as above; settings: P. falciparum in erythrocytes, SYBR Green DNA, 72 h; series mostly up to 28.7 µM
How it was run: as §1

[36] = system: CP315; assay: as above; settings: P. falciparum in erythrocytes, SYBR Green DNA, 72 h; series mostly up to 28.7 µM
How it was run: as §1

[37] = system: CP325; assay: as above; settings: P. falciparum in erythrocytes, SYBR Green DNA, 72 h; series mostly up to 28.7 µM
How it was run: as §1

[38] = system: CP329; assay: as above; settings: P. falciparum in erythrocytes, SYBR Green DNA, 72 h; series mostly up to 28.7 µM
How it was run: as §1

[39] = system: CP335; assay: as above; settings: P. falciparum in erythrocytes, SYBR Green DNA, 72 h; series mostly up to 28.7 µM
How it was run: as §1

[40] = system: DFO2036; assay: as above; settings: P. falciparum in erythrocytes, SYBR Green DNA, 72 h; series mostly up to 28.7 µM
How it was run: as §1

[41] = system: DIV14; assay: as above; settings: P. falciparum in erythrocytes, SYBR Green DNA, 72 h; series mostly up to 28.7 µM
How it was run: as §1

[42] = system: DIV17; assay: as above; settings: P. falciparum in erythrocytes, SYBR Green DNA, 72 h; series mostly up to 28.7 µM
How it was run: as §1

[43] = system: DIV30; assay: as above; settings: P. falciparum in erythrocytes, SYBR Green DNA, 72 h; series mostly up to 28.7 µM
How it was run: as §1

[44] = system: Dd2; assay: as above; settings: P. falciparum in erythrocytes, SYBR Green DNA, 72 h; series mostly up to 28.7 µM
How it was run: as §1

[45] = system: ECU; assay: as above; settings: P. falciparum in erythrocytes, SYBR Green DNA, 72 h; series mostly up to 28.7 µM
How it was run: as §1

[46] = system: FAB9; assay: as above; settings: P. falciparum in erythrocytes, SYBR Green DNA, 72 h; series mostly up to 28.7 µM
How it was run: as §1

[47] = system: GB4; assay: as above; settings: P. falciparum in erythrocytes, SYBR Green DNA, 72 h; series mostly up to 28.7 µM
How it was run: as §1

[48] = system: HB3; assay: as above; settings: P. falciparum in erythrocytes, SYBR Green DNA, 72 h; series mostly up to 28.7 µM
How it was run: as §1

[49] = system: ICS; assay: as above; settings: P. falciparum in erythrocytes, SYBR Green DNA, 72 h; series mostly up to 28.7 µM
How it was run: as §1

[50] = system: JCK; assay: as above; settings: P. falciparum in erythrocytes, SYBR Green DNA, 72 h; series mostly up to 28.7 µM
How it was run: as §1

[51] = system: N140; assay: as above; settings: P. falciparum in erythrocytes, SYBR Green DNA, 72 h; series mostly up to 28.7 µM
How it was run: as §1

[52] = system: P93_24; assay: as above; settings: P. falciparum in erythrocytes, SYBR Green DNA, 72 h; series mostly up to 28.7 µM
How it was run: as §1

[53] = system: P94_40; assay: as above; settings: P. falciparum in erythrocytes, SYBR Green DNA, 72 h; series mostly up to 28.7 µM
How it was run: as §1

[54] = system: PAD; assay: as above; settings: P. falciparum in erythrocytes, SYBR Green DNA, 72 h; series mostly up to 28.7 µM
How it was run: as §1

[55] = system: PC15; assay: as above; settings: P. falciparum in erythrocytes, SYBR Green DNA, 72 h; series mostly up to 28.7 µM
How it was run: as §1

[56] = system: PC26; assay: as above; settings: P. falciparum in erythrocytes, SYBR Green DNA, 72 h; series mostly up to 28.7 µM
How it was run: as §1

[57] = system: PC49; assay: as above; settings: P. falciparum in erythrocytes, SYBR Green DNA, 72 h; series mostly up to 28.7 µM
How it was run: as §1

[58] = system: SC27B; assay: as above; settings: P. falciparum in erythrocytes, SYBR Green DNA, 72 h; series mostly up to 28.7 µM
How it was run: as §1

[59] = system: TAB113; assay: as above; settings: P. falciparum in erythrocytes, SYBR Green DNA, 72 h; series mostly up to 28.7 µM
How it was run: as §1

[60] = system: TAB165; assay: as above; settings: P. falciparum in erythrocytes, SYBR Green DNA, 72 h; series mostly up to 28.7 µM
How it was run: as §1

[61] = system: W2; assay: as above; settings: P. falciparum in erythrocytes, SYBR Green DNA, 72 h; series mostly up to 28.7 µM
How it was run: as §1

Chain of Luciferin 4-monooxygenase (Photinus pyralis) (P08659 whole entry, looked up): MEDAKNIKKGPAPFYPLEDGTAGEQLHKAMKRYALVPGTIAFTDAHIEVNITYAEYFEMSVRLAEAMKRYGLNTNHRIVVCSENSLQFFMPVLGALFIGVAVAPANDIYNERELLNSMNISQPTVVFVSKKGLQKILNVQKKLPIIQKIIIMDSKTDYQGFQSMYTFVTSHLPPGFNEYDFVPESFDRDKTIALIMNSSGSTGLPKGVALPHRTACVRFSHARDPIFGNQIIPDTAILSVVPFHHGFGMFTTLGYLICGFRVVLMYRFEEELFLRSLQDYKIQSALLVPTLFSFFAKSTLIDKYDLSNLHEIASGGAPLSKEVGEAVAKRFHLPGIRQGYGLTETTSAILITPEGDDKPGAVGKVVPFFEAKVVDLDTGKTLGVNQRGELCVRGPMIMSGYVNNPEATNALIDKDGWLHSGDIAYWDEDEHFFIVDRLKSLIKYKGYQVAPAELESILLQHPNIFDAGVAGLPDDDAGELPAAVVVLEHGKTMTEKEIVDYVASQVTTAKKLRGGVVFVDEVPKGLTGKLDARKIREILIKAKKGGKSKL
Chain of ATP-dependent 6-phosphofructokinase (Trypanosoma brucei brucei) (O15648 whole entry, looked up): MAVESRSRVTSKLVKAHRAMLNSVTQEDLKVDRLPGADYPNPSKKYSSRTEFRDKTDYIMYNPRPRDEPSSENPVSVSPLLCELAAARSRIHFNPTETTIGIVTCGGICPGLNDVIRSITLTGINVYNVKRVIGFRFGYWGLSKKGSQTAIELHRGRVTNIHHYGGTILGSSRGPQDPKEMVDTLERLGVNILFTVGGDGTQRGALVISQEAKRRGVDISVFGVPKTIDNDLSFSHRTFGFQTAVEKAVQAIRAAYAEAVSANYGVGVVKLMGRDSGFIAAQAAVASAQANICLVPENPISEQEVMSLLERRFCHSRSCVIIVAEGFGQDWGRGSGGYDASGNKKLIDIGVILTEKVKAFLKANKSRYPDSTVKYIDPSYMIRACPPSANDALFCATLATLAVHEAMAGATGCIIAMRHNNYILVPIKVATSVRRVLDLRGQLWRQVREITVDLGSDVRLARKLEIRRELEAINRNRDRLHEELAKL
Chain of Ubiquitin carboxyl-terminal hydrolase 1 (Homo sapiens) (O94782 whole entry, looked up): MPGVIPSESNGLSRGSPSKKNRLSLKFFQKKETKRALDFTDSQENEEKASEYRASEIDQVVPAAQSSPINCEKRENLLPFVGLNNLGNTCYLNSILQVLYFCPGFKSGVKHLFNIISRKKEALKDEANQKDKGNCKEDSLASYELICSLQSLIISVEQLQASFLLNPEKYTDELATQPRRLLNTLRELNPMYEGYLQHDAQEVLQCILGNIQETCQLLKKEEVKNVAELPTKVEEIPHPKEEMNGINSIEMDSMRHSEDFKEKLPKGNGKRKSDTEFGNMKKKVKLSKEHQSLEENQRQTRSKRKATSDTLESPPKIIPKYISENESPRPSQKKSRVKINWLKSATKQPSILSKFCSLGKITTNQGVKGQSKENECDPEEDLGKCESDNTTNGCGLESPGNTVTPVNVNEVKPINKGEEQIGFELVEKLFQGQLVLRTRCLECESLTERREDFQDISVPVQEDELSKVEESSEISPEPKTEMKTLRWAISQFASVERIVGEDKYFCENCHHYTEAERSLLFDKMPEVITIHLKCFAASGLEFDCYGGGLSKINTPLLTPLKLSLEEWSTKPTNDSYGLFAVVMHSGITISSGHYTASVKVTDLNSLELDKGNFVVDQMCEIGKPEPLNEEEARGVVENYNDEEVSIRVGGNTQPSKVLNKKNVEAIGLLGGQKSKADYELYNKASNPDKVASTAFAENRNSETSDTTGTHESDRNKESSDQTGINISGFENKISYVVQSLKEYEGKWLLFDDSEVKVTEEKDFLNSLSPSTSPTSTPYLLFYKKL

C[C@]12CCC3C(CCC4=C(Cl)C(=O)CC[C@@]43C)C1CCC2O (some centres not stated)
inactive: outcome [1] | Potency [2] | Potency [3] | activity, negative = inhibition ([4]; parasite line A) -5.63% | activity, negative = inhibition ([4]; parasite line B) -11.9% | Potency [5] | Potency [6] | Potency [7] | Potency [8] | Potency [9] | Potency [10] | Potency [11] | Potency [12] | Potency [13] | Potency [14] | Potency [15] | Potency [16] | Potency [17] | Potency [18] | Potency [19] | Potency [20] | Potency [21] | Potency [22] | Potency [23] | Potency [24] | Potency [25] | Potency [26] | Potency [27] | Potency [28] | Potency [29] | Potency [30] | Potency [31] | Potency [32] | Potency [33] | Potency [34] | Potency [35] | Potency [36] | Potency [37] | Potency [38] | Potency [39] | Potency [40] | Potency [41] | Potency [42] | Potency [43] | Potency [44] | Potency [45] | Potency [46] | Potency [47] | Potency [48] | Potency [49] | Potency [50] | Potency [51] | Potency [52] | Potency [53] | Potency [54] | Potency [55] | Potency [56] | Potency [57] | Potency [58] | Potency [59] | Potency [60] | Potency [61]
